Reference: PubChem BioAssay (NCI)
This is part of a sample that, as a whole, favours compounds with a hit. Of some 79,000 tested, about 15% had one in any assay. Unmarked numbers belong to inactive results. Activity calls are given as the source filed them. Cut-off read from the data, not from the text of the source: active = growth inhibition above about 70%; inactive = the rest.

Key:
[1] = NCI Yeast Anticancer Drug Screen. Data for the rad50 strain (AID 155);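 note: 0% = growth of vehicle-only cultures of the same strain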; details: S. cerevisiae rad50 strain growth inhibition, hits give high values
Summary of the method: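 Vehicle-treated cultures provide the reference for the growth inhibition reported for compound-exposed, repair-deficient yeast.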

[2] = NCI Yeast Anticancer Drug Screen. Data for the mec2-1 strain (AID 157); details: S. cerevisiae mec2-1 strain, hits give high values
Summary of the method: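 Each compound was tested on mec2-1 yeast, a strain altered in DNA damage repair or cell cycle control. Growth inhibition is reported relative to vehicle.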

[3] = NCI Yeast Anticancer Drug Screen. Data for the sgs1 mgt1 strain (AID 161);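 note: 0% = growth of cultures given vehicle only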; details: S. cerevisiae sgs1 mgt1 strain, hits give high values
Summary of the method: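 Genetically altered yeast, compound exposure, growth inhibition relative to vehicle.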

[4] = NCI Yeast Anticancer Drug Screen. Data for the cln2 rad14 strain (AID 165);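 note: 0% = growth equal to vehicle treated cultures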; details: S. cerevisiae cln2 rad14 strain, hits give high values
Summary of the method: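 Test compounds were added to cln2 rad14 yeast cultures; inhibition of growth was then determined by comparison with vehicle treatment.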

[5] = NCI Yeast Anticancer Drug Screen. Data for the bub3 strain (AID 167); details: S. cerevisiae bub3 mutant strain, hits give high values
Summary of the method: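 Mutant yeast screening strain plus compound; vehicle-treated cultures serve as the 0% inhibition reference.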

[6] = NCI Yeast Anticancer Drug Screen. Data for the mlh1 rad18 strain (AID 175); details: S. cerevisiae mlh1 rad18 strain growth inhibition, hits give high values
Summary of the method: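 Inhibition values reflect reduced growth of mutant yeast versus vehicle-treated controls following compound exposure; the mutations affect DNA damage repair.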

[7] = at 5.0 µM (retest, dose inferred, filed as 0.5)
[8] = at 50.0 µM (retest, dose inferred, filed as 5.0)

| SMILES | growth inhibition [1, 7] | growth inhibition [1, 8] | growth inhibition ([1]; at 50.0 µM) | growth inhibition [2, 7] | growth inhibition [2, 8] | growth inhibition ([2]; at 50.0 µM) | growth inhibition [3, 7] | growth inhibition [3, 8] | growth inhibition ([3]; at 50.0 µM) | growth inhibition [4, 7] | growth inhibition [4, 8] | growth inhibition ([4]; at 50.0 µM) | growth inhibition [5, 7] | growth inhibition [5, 8] | growth inhibition ([5]; at 50.0 µM) | growth inhibition [6, 7] | growth inhibition [6, 8] | growth inhibition ([6]; at 50.0 µM) |
| --- | --- | --- | --- | --- | --- | --- | --- | --- | --- | --- | --- | --- | --- | --- | --- | --- | --- | --- |
| CCN(CC)c1ccc(/C=C2/C[N+](C)(C)C/C(=C/c3ccc(N(CC)CC)cc3)C2=O)cc1 | -17% | 95% (active) | 79.5% (active) | -19% | 91% (active) | 78.5% (active) | -13% | 97% (active) | 79.2% (active) | 4% | 95% (active) | 76.5% (active) | -20% | 80% (active) | 81.5% (active) | -6% | 96% (active) | 82.2% (active) |
| O=C(O)CCCCCCCCCC[S+](CCO)CCO | -2% | 31% | 43.2% | 3% | 29% | 26.4% | 2% | 50% | 62.1% | 20% | 12% | 67.5% | 3% | 12% | 37.4% | 1% | 44% | 34.5% |
| O=[N+]([O-])/C(C(Cl)=C(Cl)Cl)=C(/Sc1ccccc1)N1CCCCC1 | -3% | 97% (active) | 84.9% (active) | 3% | 95% (active) | 88.5% (active) | -17% | 93% (active) | 77.6% (active) | -7% | 95% (active) | 85.2% (active) | -19% | 96% (active) | 86.1% (active) | -3% | 96% (active) | 77.9% (active) |
| Nc1ccc2nnnn2c1 | 0% | 72% (active) | 24.5% | -2% | 19% | 38% | 9% | 76% (active) | 46.8% | 3% | 27% | 31.2% | 10% | 78% (active) | 5.8% | 14% | 91% (active) | 70.5% (active) |
| CC(=O)N[C@H]1CCC2[C@@H]3CCC4=CC(=O)NCC[C@]4(C)C3CC[C@@]21C (stereo not given in full) | 0% | 89% (active) | 56.5% | -2% | 92% (active) | 46.6% | -3% | 58% | 56.4% | -4% | 78% (active) | 69.5% | 6% | 88% (active) | 96.2% (active) | -2% | 85% (active) | 57.5% |
| CCCNC(=O)C(=O)NNc1ccccc1 | 7% | 64% | 66.8% | 6% | 62% | 59.1% | 10% | 55% | 57% | 11% | 79% (active) | 73.5% (active) | -2% | 95% (active) | 70.7% (active) | 14% | 95% (active) | 90.1% (active) |
| CC(CCC(=O)O)(Nc1ccc([N+](=O)[O-])cc1[N+](=O)[O-])C(=O)O (stereo not given) | 51% | 99% (active) | 99.2% (active) | 41% | 100% (active) | 99.6% (active) | 52% | 99% (active) | 99.1% (active) | 18% | 100% (active) | 91.9% (active) | 34% | 100% (active) | 98.8% (active) | 57% | 100% (active) | 98.8% (active) |
| COc1ccc(N2C(=O)C(=O)N(c3ccccc3[N+](=O)[O-])C2=S)cc1 | 16% | 99% (active) | 86.3% (active) | -10% | 96% (active) | 90% (active) | 7% | 98% (active) | 86.2% (active) | 16% | 94% (active) | 72.2% (active) | 7% | 98% (active) | 78.2% (active) | 3% | 98% (active) | 83.9% (active) |
| Cc1c(C(=O)N(CCO)CCO)[n+](=O)c2ccccc2n1[O-] | 5% | 3% | 28.9% | 13% | 7% | -5.35% | 38% | 18% | 14.7% | 1% | 2% | 39% | 3% | 26% | -5.1% | 31% | 13% | 65.7% |
| O=S1(=O)CC2C1C1(Cl)OC2(Cl)c2ccccc21 (stereo not given) | 2% | 13% | 75.2% (active) | 16% | 9% | -9.25% | 2% | 6% | 31.1% | -45% | 17% | -1.65% | -3% | -9% | 21.4% | 1% | 1% | 27.6% |
| CCc1ccccc1NC(=O)C(=O)CC(=O)c1ccc(Cl)s1 | 1% | 1% | 45.1% | -2% | -40% | 2.6% | -1% | 2% | 6.85% | -2% | 6% | 26.2% | 2% | 1% | -9.55% | 0% | 5% | -0.1% |
| CCC(CC=C(C)C)(CC=C(C)C)c1ccncc1 (tested in a mixture with another compound) | -7% | 84% (active) | 97.8% (active) | -8% | 76% (active) | 99% (active) | 1% | 80% (active) | 98.9% (active) | -5% | 50% | 70.5% (active) | 1% | 76% (active) | 93.2% (active) | -4% | 74% (active) | 96.2% (active) |
| CCCC[N-]CC(O)C[NH-].O=C(O)CC(=O)O.[Pt+2] (stereo not given) | 2% | 6% | 11.6% | -10% | -23% | 23.2% | 1% | 6% | 22.2% | 1% | 7% | 80% (active) | 3% | 4% | 0.55% | 0% | -7% | 29.9% |
| CC(C)=CCC(OC(=O)CC(C)C)C1=CC(=O)c2c(O)ccc(O)c2C1=O (stereo not given) | -1% | 99% (active) | 87.3% (active) | 1% | 99% (active) | 89.2% (active) | 1% | 99% (active) | 89.7% (active) | -17% | 99% (active) | 82.2% (active) | 2% | 99% (active) | 86% (active) | 1% | 99% (active) | 87.4% (active) |
| CCOC(=O)C1SC(=S)N(C)C1=O (stereo not given) | 3% | 99% (active) | 99.2% (active) | -2% | 99% (active) | 99.5% (active) | 8% | 99% (active) | 99% (active) | -7% | 99% (active) | 99.1% (active) | -3% | 98% (active) | 99.4% (active) | 19% | 98% (active) | 99.4% (active) |
| CCN1CCC(O)(/C=C/c2ccc(Cl)c(Cl)c2)C(C(=O)/C=C/c2ccc(Cl)c(Cl)c2)C1 (stereo not given) | 99% (active) | 99% (active) | 99% (active) | 99% (active) | 100% (active) | 99.4% (active) | 99% (active) | 100% (active) | 99.5% (active) | 99% (active) | 99% (active) | 97.8% (active) | 99% (active) | 99% (active) | 99% (active) | 99% (active) | 97% (active) | 98.9% (active) |
| CCSC(=S)NC(=O)c1ccccc1 | -6% | 27% | 60.2% | 1% | 20% | 21.4% | -2% | 30% | 76.5% (active) | -12% | 28% | 38.1% | -7% | 44% | 17.2% | -3% | 32% | 36.9% |
| Cc1ccccc1NC(=S)Nc1ccccc1O | -4% | 81% (active) | 97.2% (active) | -2% | 87% (active) | 94.4% (active) | 0% | 82% (active) | 90.8% (active) | -5% | 63% | -27.8% | 20% | 98% (active) | 98.3% (active) | -3% | 71% (active) | 95.1% (active) |
| c1ccc(NN=C(c2ccccc2)c2ccccc2)cc1 | -2% | 76% (active) | 94.2% (active) | -17% | 55% | 94.3% (active) | 7% | 68% | 95.8% (active) | 1% | 63% | 91.8% (active) | 12% | 83% (active) | 93.8% (active) | 12% | 91% (active) | 95.2% (active) |
| Nc1ccc2c(c1)S(=O)(=O)c1cc(O)ccc1O2 | 23% | 18% | 32.9% | 10% | 20% | -26.8% | 13% | 25% | -22.6% | 11% | 24% | -4.55% | 21% | 28% | -15.2% | 8% | 5% | -71% |
